Some test systems named below: NCI-H23 lung; NCI-H226 lung; NCI-H460 lung; NCI-H522 lung; A549/ATCC NSCLC; 786-0 renal; COLO 205 colon; NCI-H322M lung; HOP-62 NSCLC; HOP-92 NSCLC.
Assay in all cases: NCI-60 one-dose screen, 48 h (100 = growth as untreated, 0 = no growth, -100 = all killed)
Conditions in all cases: 10 µM

About 83,000 compounds went through this panel and 20% of them were active in at least one assay; those are over-represented in the sample as a whole.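 Single-dose data. Exposure time 48 hours. Values below 10 considered active.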 A number with no mark means an inactive call. Active and inactive are the calls of the source.

As to `CCOC(=O)CSc1nc(-c2cc(OC)ccc2OC)cc(-c2ccc(OC)cc2)c1C#N`, the growth with NCI-H23 lung was 87%; in the experiment with NCI-H226 lung, 86.4%; in the experiment on NCI-H460 lung it was 66.6%; in the experiment on NCI-H522 lung, 55.8%; in the experiment with A549/ATCC NSCLC, 61.6%; in the experiment on 786-0 renal, 71.9%. In addition, in the experiment with COLO 205 colon, the growth was 101%.

Regarding `Fc1ccc2[nH]cc(-c3nc(-c4ccsc4)cs3)c2c1`, the growth with NCI-H23 lung was 83.6%; with NCI-H226 lung, 78.5%; in the experiment on NCI-H460 lung, 121%; in the experiment with NCI-H522 lung it was 79.2%; with A549/ATCC NSCLC, 80%; in the experiment on 786-0 renal, 109%. Also, the growth in the experiment with COLO 205 colon was 101%.

`CN1CCc2c(sc3nc4n(-c5ccc(Cl)cc5)cnn4c(=O)c23)C1`: the growth in the experiment on NCI-H23 lung is 91.8%; in the experiment on NCI-H226 lung, 92.2%; in the experiment with NCI-H460 lung, 124%; in the experiment with NCI-H522 lung, 94.1%; in the experiment on A549/ATCC NSCLC, 88.2%; in the experiment on 786-0 renal it was 96.4%. Further, the growth in the experiment with COLO 205 colon was 97.7%.

Regarding `CN1C(C(=O)Nc2ccccn2)=C(O)c2sc(Cl)cc2S1(=O)=O`, the growth in the experiment on NCI-H23 lung was 99.6%; with NCI-H226 lung, 106%; in the experiment with NCI-H460 lung it was 99.9%; with A549/ATCC NSCLC, 99.9%; in the experiment on 786-0 renal, 104%; in the experiment on COLO 205 colon, 105%.

Take `COc1cc2c3c(n([C@H]4CCOC4)c(=O)c2cc1OC)-c1cc2c(cc1C3=O)OCO2`: the growth with NCI-H23 lung is 17.4%; with NCI-H226 lung, 20.8%; in the experiment on NCI-H460 lung, 3.66% (active); with NCI-H522 lung it was 15.8%; in the experiment on A549/ATCC NSCLC, 32.5%; in the experiment on 786-0 renal, 10.6%. Further, the growth with COLO 205 colon is 35.8%.

For `O=C(Nc1ccccc1)Nc1ncnc2c1ncn2-c1ccccc1`, the growth was 90.9% with NCI-H23 lung; 59.1% in the experiment on NCI-H226 lung; 7.9% (active) with NCI-H460 lung; 74.4% in the experiment with NCI-H522 lung; 44.5% with A549/ATCC NSCLC; 12.1% with 786-0 renal. For the same compound, the growth in the experiment on COLO 205 colon was 86.1%.

As to `N#Cc1c(-c2ccc(Cl)cc2)cc(-c2cc(O)ccc2O)nc1N`, the growth with NCI-H23 lung was 11.2%; with NCI-H226 lung, 94.8%; with NCI-H460 lung it was 5.46% (active); with NCI-H522 lung, -8.49% (active); in the experiment on A549/ATCC NSCLC, 40%; in the experiment on 786-0 renal, -4.38% (active). The growth in the experiment with COLO 205 colon is 97.5%.

On to `O=C(CCCCNC(=O)c1nc(-c2ccccc2)n(-c2ccccc2)n1)NO`, for which the growth was 87% in the experiment with NCI-H23 lung; 83.9% in the experiment on NCI-H226 lung; 78.1% in the experiment with NCI-H460 lung; 27.7% in the experiment on NCI-H522 lung; 84.2% with A549/ATCC NSCLC; 92% in the experiment on 786-0 renal. Besides, in the experiment with COLO 205 colon, the growth is 84.9%.

As for `CCCCCC(=O)O[C@]1(C(C)=O)CCC2C3CCC4=CC(=O)CC[C@]4(C)C3CC[C@@]21C` (some centres not stated), the growth in the experiment with NCI-H23 lung was 22.1%; in the experiment with NCI-H226 lung, 52.7%; with NCI-H460 lung, 15.2%; with A549/ATCC NSCLC, 27.9%; in the experiment with 786-0 renal, 40.3%; with COLO 205 colon it was 13.3%.

Regarding `Clc1nc2ccccc2cc1Cn1nnc(Cc2ccccc2)n1`, the growth is 45.6% in the experiment with NCI-H23 lung; 58.2% with NCI-H226 lung; 74.3% with NCI-H460 lung; 42.1% in the experiment on NCI-H522 lung; 53.9% in the experiment with A549/ATCC NSCLC; 72.9% in the experiment on 786-0 renal. Further, the growth with COLO 205 colon was 82.7%.

On to `COc1ccc2c(c1)C(=O)/C(=C/c1ccc([N+](=O)[O-])o1)O2`, for which the growth with NCI-H23 lung was -59% (active); in the experiment on NCI-H226 lung, -13.7% (active); with NCI-H460 lung it was -46.8% (active); with NCI-H522 lung, -85% (active); with A549/ATCC NSCLC it was -5.34% (active); with 786-0 renal it was -71% (active). Further, in the experiment on COLO 205 colon, the growth was -81.6% (active).

As to `Cc1ccc(-n2c(C)nn3c(=O)c4c5c(sc4nc23)CN(C)CC5)cc1`, the growth is 97.4% in the experiment with NCI-H23 lung; 98.3% with NCI-H226 lung; 109% with NCI-H460 lung; 71.5% in the experiment with NCI-H522 lung; 73.7% in the experiment on A549/ATCC NSCLC; 86.3% in the experiment on 786-0 renal. In the experiment on COLO 205 colon, the growth is 103%.

As for `CCOC(=O)c1sc2ncnc(Nc3ccc4c(cnn4C(=O)Nc4ccc(C)c(Cl)c4)c3)c2c1C`, the growth in the experiment with NCI-H23 lung was 91.4%; with NCI-H226 lung, 87.6%; in the experiment on NCI-H460 lung it was 114%; with NCI-H522 lung, 68.8%; in the experiment on A549/ATCC NSCLC it was 72.7%; in the experiment on 786-0 renal, 89.6%. The growth in the experiment on COLO 205 colon is 110%.

`O=C(CCCNC(=O)c1nc(-c2ccccc2)n(-c2ccccc2)n1)NO`: the growth in the experiment with NCI-H23 lung was 101%; with NCI-H226 lung, 85.6%; in the experiment on NCI-H522 lung it was 75.4%; in the experiment with A549/ATCC NSCLC it was 71.7%; with 786-0 renal it was 92.3%; in the experiment with COLO 205 colon, 109%.

As to `CCCN1CN2C(=O)N3CN(CCC)CN4C(=S)N(C1)C2C34` (configuration not stated), the growth was 100% in the experiment with NCI-H23 lung; 87.6% in the experiment on NCI-H322M lung; 84.7% in the experiment with HOP-62 NSCLC; 112% with NCI-H460 lung; 101% in the experiment on HOP-92 NSCLC; 91.7% with NCI-H522 lung. Moreover, the values for the growth in the experiment with A549/ATCC NSCLC and with 786-0 renal were 102% and 93.2%, respectively.

`CCNc1nc(C(F)(F)F)nc2c1sc(=S)n2-c1ccccc1`: the growth in the experiment with NCI-H23 lung is 93.4%; in the experiment with NCI-H226 lung, 88.5%; with NCI-H460 lung, 100%; with NCI-H522 lung it was 70.4%; in the experiment on A549/ATCC NSCLC, 74.4%; in the experiment with 786-0 renal, 101%. For the same compound, in the experiment on COLO 205 colon, the growth was 106%.

Turning to `COCCn1cc(-c2nc(-c3cccnc3)cs2)c2cc(F)ccc21`, the growth in the experiment with NCI-H23 lung is 94%; with NCI-H226 lung, 91.5%; in the experiment on NCI-H460 lung it was 92.7%; in the experiment with NCI-H522 lung, 70.6%; in the experiment with A549/ATCC NSCLC it was 90.1%; in the experiment with 786-0 renal, 90.8%. Moreover, the growth in the experiment on COLO 205 colon was 104%.

As for `C[C@@H](O)[C@H]1C(=O)N2C(C(=O)O)=C(SC3CN[C@H](C(=O)N(C)C)C3)[C@H](C)[C@H]12` (some centres not stated), the growth was 97.2% with NCI-H23 lung; 99.2% with NCI-H226 lung; 102% with NCI-H460 lung; 96.6% with A549/ATCC NSCLC; 103% in the experiment on 786-0 renal; 113% with COLO 205 colon.

Consider `Cc1c2c[n+](C(C)C)ccc2c(C)c2c1[nH]c1ccccc12`, for which the growth is 6.42% (active) in the experiment with NCI-H23 lung; 27.4% with NCI-H226 lung; 4.39% (active) in the experiment with NCI-H460 lung; 2.71% (active) with NCI-H522 lung; 20.4% in the experiment on A549/ATCC NSCLC; 27.7% in the experiment on 786-0 renal. Also, the growth in the experiment with COLO 205 colon was -6.61% (active).

Regarding `O=C1c2ccccc2-c2c1c1cccnc1c(=O)n2C[C@H](O)CO`, the growth was 56.6% with NCI-H23 lung; 78.8% in the experiment on NCI-H226 lung; 14.6% with NCI-H460 lung; 44.4% in the experiment on NCI-H522 lung; 31.9% with A549/ATCC NSCLC; 55.2% in the experiment with 786-0 renal. In addition, the growth in the experiment with COLO 205 colon is 53.9%.

Consider `Cc1ccccc1N1C(=O)c2cc(S(N)(=O)=O)c(Cl)cc2NC1C` (configuration not stated), for which the growth with NCI-H23 lung was 101%; in the experiment with NCI-H226 lung, 112%; with NCI-H460 lung, 111%; in the experiment with A549/ATCC NSCLC it was 100%; in the experiment with 786-0 renal, 99.6%; in the experiment with COLO 205 colon it was 118%.

As to `O=C1c2c(c3c4ccccc4n(CCCCCCN4CCOCC4)c3c3[nH]c4ccccc4c23)C(=O)N1O`, the growth was 81.5% with NCI-H23 lung; 66.7% in the experiment on NCI-H226 lung; 72.2% in the experiment with NCI-H460 lung; 67.3% in the experiment on NCI-H522 lung; 81.1% in the experiment on A549/ATCC NSCLC; 5.72% (active) in the experiment on 786-0 renal. Besides, the growth in the experiment on COLO 205 colon was 36%.

For the compound `O=c1[nH]c(=O)n(C2C[C@H](O)[C@@H](CO)O2)cc1C(F)(F)F` (some centres not stated), the growth in the experiment on NCI-H23 lung is 98.1%; in the experiment on NCI-H226 lung it was 107%; with NCI-H460 lung, 113%; in the experiment on A549/ATCC NSCLC, 102%; with 786-0 renal, 101%; in the experiment with COLO 205 colon, 113%.

In the case of `COc1ccc(C(=O)N2C=Cc3ccccc3C2C#N)cc1` (configuration not stated), the growth with NCI-H23 lung was 95.3%; in the experiment with NCI-H226 lung, 87.7%; with HOP-92 NSCLC, 102%; with NCI-H522 lung, 94.2%; in the experiment on A549/ATCC NSCLC it was 101%; in the experiment with 786-0 renal it was 114%. In the experiment on COLO 205 colon, the growth is 105%.

Take `c1cncc(-c2csc(-c3c[nH]c4ccccc34)n2)c1`: the growth with NCI-H23 lung is 84.4%; with NCI-H226 lung, 84.1%; in the experiment with NCI-H460 lung it was 97%; in the experiment with NCI-H522 lung, 73.5%; in the experiment on A549/ATCC NSCLC, 78.8%; in the experiment with 786-0 renal, 103%. Also, the growth in the experiment with COLO 205 colon was 94.9%.

`COc1ccc([C@H]2[C@H](C(=O)Nc3cccnc3)c3ccccc3C(=O)N2c2ccccc2)cc1`: the growth was 90.5% in the experiment on NCI-H23 lung; 95.9% in the experiment with NCI-H226 lung; 91.4% in the experiment with NCI-H460 lung; 82.4% in the experiment on NCI-H522 lung; 87.8% with A549/ATCC NSCLC; 91.2% in the experiment with 786-0 renal. Further, the growth in the experiment with COLO 205 colon was 63.2%.

Turning to `COc1ccc2nc(Cl)c(Cn3nnc(Cc4ccccc4)n3)cc2c1`, the growth in the experiment on NCI-H23 lung was 32.5%; with NCI-H226 lung, 39%; with NCI-H460 lung, 40%; in the experiment on NCI-H522 lung it was 38%; in the experiment on 786-0 renal it was 47.5%; with COLO 205 colon, 24.9%.

For `Cc1c2cnccc2c(C)c2c1c1cc(O)ccc1n2C(C)C`, the growth in the experiment on NCI-H23 lung was 0.21% (active); in the experiment with NCI-H226 lung, 79.3%; with NCI-H460 lung, -10% (active); in the experiment with NCI-H522 lung, -9.59% (active); with A549/ATCC NSCLC, 7.74% (active); in the experiment on 786-0 renal, 5.57% (active). Moreover, the growth in the experiment on COLO 205 colon was 17.9%.

For `CCCCCCCCCCCCCCCCCC[n+]1ccc2c(C)c3c(c(C)c2c1)c1cc(O)ccc1n3CC`, the growth was 4.06% (active) in the experiment on NCI-H23 lung; 58% with NCI-H226 lung; 6.93% (active) in the experiment on NCI-H460 lung; 29.2% with NCI-H522 lung; 13.9% with A549/ATCC NSCLC; 5.53% (active) in the experiment with 786-0 renal. For the same compound, in the experiment on COLO 205 colon, the growth was -46.6% (active).

These data come from PubChem BioAssay (NCI).
